Screens: PubChem, Broad Institute
miR122 inh – miR-122 suppressors via Renilla sensor increase, primary screen, cell-based, Huh7 psiCHECK-miR122, Renilla luciferase, single point; 48 h; activation, % at 12.5 µM; hit rate 0.14% among 340,000;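 active means mean activation of 30% or more, with every replicate also reaching 30%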;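 further: 0% = median of neutral control wells and 100% = median of positive control wells; higher luciferase signal means stronger suppression of miR-122 activity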
* = called active by the depositor. Only a selection was taken, and hits are over-represented in it overall.

SMILES	miR122 inh
CCNC(=O)CCC(=O)Nc1cc(Cl)ccc1C	35.8*
C[C@@H]1CN([C@@H](C)CO)S(=O)(=O)c2ccc(C#Cc3ccncc3)cc2O[C@@H]1CN(C)C(=O)C1CCOCC1	32.8*
Cc1cc(C(C)(C)C)cc(S(=O)(=O)NCCc2ccncc2)c1C	44.1*
C[C@@H]1CN([C@H](C)CO)C(=O)c2cc(-c3cncnc3)cnc2O[C@H]1CN(C)CC1CCOCC1	-2.2
CC(C)CC#Cc1ccc2c(c1)O[C@H](CN(C)C(=O)c1cnccn1)[C@H](C)CN([C@H](C)CO)S2(=O)=O	39.3*
COC(=O)c1ccc2c(c1)C(C)(C)C(/C=C/c1ccc(OC)c(OC)c1OC)=[N+]2C	40.4*
CCC(=O)N(C)C[C@H]1Oc2ncc(C#CC3(O)CCCC3)cc2C(=O)N([C@H](C)CO)C[C@@H]1C	-6.0
C[C@@H]1CN([C@@H](C)CO)C(=O)Cc2cc(NC(=O)C3CCCCC3)ccc2O[C@H]1CN(C)Cc1ccc(-c2ccccc2)cc1	33.0*
CN1C(=O)c2cc(NC(=O)c3cccc(C(F)(F)F)c3)ccc2OC[C@H]2O[C@H](CC(=O)NCCN3CCCC3)CC[C@H]21	65.0*
CCc1ccc(-c2cc(C(=O)NCc3ccccn3)c3ccccc3n2)cc1	-148.4
CCC(=O)N(C)C[C@H]1Oc2ncc(C#C[C@H](C)O)cc2C(=O)N([C@H](C)CO)C[C@@H]1C	0.4
C[C@@H]1CN([C@H](C)CO)C(=O)c2cc(N(C)C)ccc2O[C@@H]1CN(C)S(=O)(=O)c1ccc(Cl)cc1	-98.3
CCC(=O)Nc1ccc2c(c1)OC[C@H](C)N(C(=O)c1ccncc1)C[C@@H](C)[C@H](OC)CN(C)C2=O	-6.9
COc1ccc(NC(=O)N(C)C[C@H]2Oc3ncc(C4=CCCC4)cc3C(=O)N([C@@H](C)CO)C[C@H]2C)cc1	2.0
CCCN(C)C[C@@H]1Oc2ncc(-c3cccc(C(F)(F)F)c3)cc2C(=O)N([C@H](C)CO)C[C@@H]1C	10.1
CC(C)C#Cc1ccc2c(c1)O[C@H](CN(C)C(=O)CN(C)C)[C@H](C)CN([C@H](C)CO)S2(=O)=O	10.2
C[C@H]1CN([C@@H](C)CO)C(=O)c2cc(C3=CCCCC3)cnc2O[C@H]1CN(C)C(=O)c1ccc(F)cc1	2.1
CO[C@H]1CN(C)C(=O)c2cc(NC(=O)Cc3ccccc3)ccc2OC[C@H](C)N(C)C[C@@H]1C	-2.2
S=C(NCCc1ccccc1)Nc1ccc(Cl)cc1Cl	-94.9
COCC#Cc1cnc2c(c1)C(=O)N([C@@H](C)CO)C[C@H](C)[C@H](CN(C)C(=O)Nc1ccc(OC)cc1)O2	-22.6
COCC(=O)N(C)C[C@@H]1Oc2ncc(/C=C/c3ccccc3)cc2C(=O)N([C@H](C)CO)C[C@H]1C	-1.1
CC(C)C#Cc1ccc2c(c1)O[C@H](CN(C)C(=O)CC1CC1)[C@@H](C)CN([C@H](C)CO)S2(=O)=O	-28.6
C[C@@H]1CN([C@H](C)CO)S(=O)(=O)c2ccc(C#Cc3ccncc3)cc2O[C@@H]1CN(C)C(=O)C1CCCCC1	18.9
O=C(CCCCCCC(=O)Nc1ccccc1)NO	-232.4
C[C@H]1CN([C@@H](C)CO)S(=O)(=O)c2ccc(C3=CCCCC3)cc2O[C@@H]1CN(C)S(C)(=O)=O	-9.8
SMILES	miR122 inh
Cc1ccc(S(=O)(=O)N(C)C[C@@H]2Oc3ncc(C#Cc4cccc(F)c4)cc3C(=O)N([C@H](C)CO)C[C@@H]2C)cc1	13.3
c1ccc(-c2nnc3n2CCCC3)cc1	32.9*
C[C@@H]1CN([C@@H](C)CO)C(=O)c2cc(C#Cc3ccc(F)cc3)cnc2O[C@H]1CN(C)CC1CCOCC1	5.8
CC(=O)N(C)C[C@H]1Oc2cc(C#CC3CCCCC3)ccc2S(=O)(=O)N([C@@H](C)CO)C[C@H]1C	12.9
COCCNC(=O)C[C@@H]1CC[C@H]2[C@H](COc3ccc(NC(=O)Cc4ccccc4)cc3C(=O)N2C)O1	-106.7
C[C@H](CO)N1C[C@H](C)[C@H](CN(C)Cc2ccc(C(=O)Nc3ccccc3N)cc2)Oc2ccc(NC(=O)C3CC3)cc2CC1=O	-165.3
CCCNC(=O)C[C@@H]1CC[C@@H]2[C@@H](COc3ccc(NC(=O)Nc4ccccc4F)cc3C(=O)N2C)O1	50.0*
C[C@H]1CN([C@@H](C)CO)S(=O)(=O)c2ccc(C#Cc3ccncc3)cc2O[C@H]1CN(C)C(=O)C1CCCCC1	-42.4
CO[C@@H]1CN(C)C(=O)c2cc(NC(C)=O)ccc2OC[C@H](C)N(C(=O)c2ccccc2)C[C@H]1C	-0.1
COc1ccccc1C(=O)Nc1ccc2c(c1)C(=O)N(C)[C@H]1CC[C@H](CC(=O)NCc3ccc(Cl)c(Cl)c3)O[C@@H]1CO2	-138.9
O=C(Nc1ccc(Br)c(Cl)c1)c1ccco1	-143.9
C/C=C/c1ccc2c(c1)O[C@H](CN(C)C(=O)Nc1ccc(OC)cc1)[C@@H](C)CN([C@@H](C)CO)S2(=O)=O	-21.2
C[C@H](O)C#Cc1ccc2c(c1)O[C@@H](CN(C)Cc1cccnc1)[C@H](C)CN([C@@H](C)CO)S2(=O)=O	6.8
C[C@@H]1CN([C@H](C)CO)C(=O)c2cc(C#CC3(O)CCCC3)cnc2O[C@@H]1CN(C)S(C)(=O)=O	4.6
CCc1ccc(NC(=O)CN2CCc3ccccc3C2)cc1	-264.8
Cc1cc(C(=O)Nc2cccc(O)c2)co1	35.7*
Cc1ccc(-c2ccc3c(c2)O[C@H](CN(C)Cc2cccc(C(=O)O)c2)[C@@H](C)CN([C@H](C)CO)S3(=O)=O)cc1	-16.1
CCC(=O)Nc1ccc2c(c1)OC[C@@H](C)NC[C@H](C)[C@@H](OC)CN(C)C2=O	-2.2
CO[C@@H]1CN(C)C(=O)c2ccc(NC(=O)NC(C)C)cc2OC[C@@H](C)NC[C@@H]1C	-1.0
CCCNC(=O)Nc1ccc2c(c1)C(=O)N(C)[C@@H]1CC[C@H](CC(=O)NCC3CCCCC3)O[C@H]1CO2	33.3*
Cc1ccccc1-c1ccc2c(c1)O[C@@H](CN(C)C(=O)Nc1ccccc1)[C@H](C)CN([C@H](C)CO)S2(=O)=O	-3.3
C[C@@H]1CCCCO[C@@H](CN(C)CC2CCCCC2)[C@H](C)CN([C@@H](C)CO)C(=O)c2cc(NC(=O)Nc3cccc4ccccc34)ccc2O1	31.1*
C[C@@H]1CN([C@H](C)CO)S(=O)(=O)c2ccc(C3=CCCC3)cc2O[C@@H]1CN(C)C(=O)Cc1ccncc1	33.0*
C[C@@H]1CN([C@@H](C)CO)C(=O)c2cc(N(C)C)ccc2O[C@@H]1CN(C)C(=O)Nc1ccc(F)cc1	-102.5
CC(=O)N(C)C[C@H]1Oc2cc(/C=C/c3ccccc3)ccc2S(=O)(=O)N([C@@H](C)CO)C[C@H]1C	34.2*
Cc1ccc(S(=O)(=O)Nc2ccc3c(c2)C(=O)N(C)[C@@H]2CC[C@H](CC(=O)NCCc4ccncc4)O[C@@H]2CO3)cc1	45.0*
